Source: PubChem BioAssay
esBAF inh: Bmi1 luciferase reporter increase in mESCs, primary screen, esBAF inhibitor project, mouse ES cells, Bmi1 luciferase knock-in, single point; 24 h; 100% = twice the neutral-well signal; reporter increase, % at 12.5 µM; 350,000 tested, 2% active; AID 602393, 2012; in the data active = activation above about 40%; inconclusive = no clear call, values can overlap the other calls;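 also: a rise in the Bmi1 reporter signal indicates esBAF inhibition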
Statin myotox sup: suppressors of statin myotoxicity in C2C12 myotubes, primary screen, cell-based, single point, plate reader; C2C12 myotubes + simvastatin, ATP luminescence, 48 h; scaled: DMSO 0, geranylgeraniol control 100; rescue of ATP level, % at 7.49 µM; 330,000 tested, 0.78% active;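 active = mean ATP rescue above about 67%, or every replicate alone reaching that limit, limit read from the data, passing the limit was not always enough; inconclusive = no clear call, values can overlap the other calls; inactive = mean under the limit and some replicate under it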;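 also: myotubes were challenged with 10 µM simvastatin during compound exposure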
Rtt109 HAT inh: inhibitors of C. albicans Rtt109/Vps75 HAT, primary screen, biochemical, ThioGlo CoA-SH fluorescence, plate reader | purified Rtt109/Vps75, 4 h | 330,000 tested, 0.16% active | Histone acetyltransferase RTT109 (Candida albicans (strain SC5314 / ATCC MYA-2876)), … | inhibition, % at 34.9 µM;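 active = inhibition of at least 50% in every replicate; inconclusive = best replicate reaches 50% inhibition but some replicates fall short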
Target sequence (Q5AAJ8 whole entry, looked up): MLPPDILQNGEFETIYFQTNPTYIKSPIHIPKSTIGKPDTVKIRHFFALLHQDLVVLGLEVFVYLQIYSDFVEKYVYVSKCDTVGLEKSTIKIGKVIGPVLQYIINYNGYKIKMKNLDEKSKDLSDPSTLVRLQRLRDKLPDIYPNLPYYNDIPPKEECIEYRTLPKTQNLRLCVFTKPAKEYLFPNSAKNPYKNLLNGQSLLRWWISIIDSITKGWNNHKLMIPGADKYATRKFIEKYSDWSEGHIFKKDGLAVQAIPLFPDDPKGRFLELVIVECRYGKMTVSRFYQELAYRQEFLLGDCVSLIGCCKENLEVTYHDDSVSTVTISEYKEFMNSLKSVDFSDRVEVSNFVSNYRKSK
MITF act: activators of MITF-driven TRPM1 promoter reporter, primary screen, cell-based, SK-MEL-5, luciferase, single point. AID 588334, 2011. 300,000 tested, 0.75% active. SK-MEL-5 TRPM1-promoter luciferase, 24 h; % of positive control, neutral wells = 0. activation, % at 12.5 µM;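 active = mean activation of at least 80% with every replicate also reaching 80%; inconclusive = mean reaches 80% but some replicate falls short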
Wnt bcat act: Wnt/beta-catenin pathway activators, primary screen, cell-based, plate reader, single point. 300,000 tested, 1.2% active. activation, % at 9.35 µM. Wnt/beta-catenin reporter cell assay, activator; in the data active = activation above about 30%, passing the limit was not always enough; inconclusive = no clear call, values can overlap the other calls
Of the large screens only hits and unclear results are named; the others gave an inactive call; ! = not confirmed by another sample. This is a sample that favours compounds with a hit; in the whole collection about 3.1% have one here.

C[C@@H]1CN([C@H](C)CO)C(=O)c2cccc(NS(=O)(=O)c3cccs3)c2O[C@@H]1CN(C)Cc1ccc(-c2ccccc2)cc1	Statin myotox sup 70 (no result: Rtt109 HAT inh, MITF act, Wnt bcat act)
COC(=O)[C@@H]1[C@@H](CO)[C@@H]2Cn3c(cccc3=O)[C@@H]2N1CC1CCOCC1	none (no result: Rtt109 HAT inh, MITF act, Wnt bcat act)
O=C(NCCc1ccccn1)c1ccc(OC2CCN(CCc3ccccc3)CC2)cc1	MITF act 80, Wnt bcat act inconclusive
CCCN1C(=O)C(=O)N(CC(=O)c2cc(C)n(C3CC3)c2C)C1=O	MITF act 88.9
C[C@H](CO)N1C[C@H](C)[C@H](CN(C)Cc2ccc(C(F)(F)F)cc2)Oc2ccc(NC(=O)NC3CCCCC3)cc2CC1=O	none (no result: Rtt109 HAT inh, MITF act, Wnt bcat act)
CC=Cc1ccc2n(c1=O)C[C@H]1[C@H](CO)[C@@H](C(=O)NC3CCCC3)N(Cc3ccccc3)[C@@H]21 (mixture of isomers)	none (no result: Rtt109 HAT inh, MITF act, Wnt bcat act)
COCC(=O)Nc1ccc2c(c1)OC[C@@H](C)N(Cc1ccccc1OC)C[C@@H](C)[C@@H](OC)CN(C)C2=O	none (no result: Rtt109 HAT inh, MITF act, Wnt bcat act)
CN(C)c1ccc(C#Cc2ccc3cc(CCO)oc(=O)c3c2)cc1	MITF act 128 (no result: Wnt bcat act)
CCN1[C@@H]2c3ccc(-c4ccccc4)c(=O)n3C[C@@H]2[C@@H](CO)[C@@H]1C(=O)NCc1ccccc1	none (no result: Rtt109 HAT inh, MITF act, Wnt bcat act)
O=Nc1c2nc3ccccc3n(O)c-2c2ccccc12	esBAF inh 48.3, Wnt bcat act 39.8 (no result: MITF act)
Cc1ccc(C2CC2C(=O)NNC(=S)Nc2cccc(Cl)c2)cc1 (stereo not given)	Statin myotox sup 81
CC(=O)c1ccc(NC(=O)Nc2sc(NS(=O)(=O)c3ccccc3)nc2C)cc1	Statin myotox sup 100
CC(C)C[C@H](NC(=O)c1nc[nH]c1C(=O)N[C@@H](CC(C)C)C(=O)OCc1ccccc1)C(=O)OCc1ccccc1	none
C[C@@H]1CCCCO[C@@H](CN(C)S(=O)(=O)c2cccs2)[C@H](C)CN([C@@H](C)CO)C(=O)c2cc(NC(=O)Cc3ccccc3)ccc2O1	none (no result: Statin myotox sup, Rtt109 HAT inh, MITF act, Wnt bcat act)
CO[C@H]1CN(C)C(=O)c2cc(NC(=O)c3ccno3)ccc2OC[C@H](C)N(S(C)(=O)=O)C[C@H]1C	none (no result: Rtt109 HAT inh, MITF act, Wnt bcat act)
C[C@H](CO)N1C[C@H](C)[C@@H](CN(C)C(=O)NC2CCCCC2)Oc2ncc(C#CCN(C)C)cc2C1=O	none (no result: Rtt109 HAT inh, MITF act, Wnt bcat act)
O=C(Nc1ccc([N+](=O)[O-])cc1)N1CCc2ccccc2C1	esBAF inh 50.8
Clc1ccc(-c2cc(CSc3ccccc3)on2)cc1	MITF act 126.9
Cc1ccsc1/C=C1\CCc2ccccc2C1=O	none (no result: MITF act, Wnt bcat act)
CN(C)c1ccc(-c2nnc(-c3cccs3)o2)cc1	Wnt bcat act inconclusive (no result: esBAF inh, Statin myotox sup)
c1ccc(SCc2cc(-c3ccccc3)no2)cc1	MITF act 94.3 (no result: esBAF inh, Statin myotox sup)
C[C@H]1CN([C@@H](C)CO)C(=O)c2cc(NC(=O)Nc3ccc4c(c3)OCO4)ccc2O[C@H]1CN(C)Cc1ccc2c(c1)OCO2	none (no result: Rtt109 HAT inh, MITF act, Wnt bcat act)
CCCN1[C@@H]2c3ccc(-c4ccccc4)c(=O)n3C[C@@H]2[C@@H](CO)[C@@H]1C(=O)OC	none (no result: Rtt109 HAT inh, MITF act, Wnt bcat act)
COC(=O)C[C@H]1CC[C@@H]2[C@H](COC[C@@H](O)CN2S(=O)(=O)c2ccc(F)cc2)O1	none (no result: Rtt109 HAT inh, MITF act, Wnt bcat act)
Cc1ccsc1C(=O)OCC(=O)N(C)C1CCCCC1	Wnt bcat act 48
O=[N+]([O-])c1ccc(N=Nc2c(O)[nH]c3ccc(F)cc23)cc1	esBAF inh 73
CC1=NN(c2ccccc2)C(=O)C1N=Nc1ccc(N)cc1 (stereo not given)	none (no result: Wnt bcat act)
Clc1ccccc1/C=C/c1nc(-c2cccnc2)no1	MITF act 84.2, Wnt bcat act 39.4
C[C@H]1CN([C@@H](C)CO)C(=O)c2cccc(NC(=O)c3nc4ccccc4s3)c2O[C@H]1CN(C)Cc1ccc(C(=O)Nc2ccccc2N)cc1	none (no result: Rtt109 HAT inh, MITF act, Wnt bcat act)
CNC[C@H]1OCCCC[C@H](C)Oc2ccc(NC(=O)CCC(F)(F)F)cc2C(=O)N([C@@H](C)CO)C[C@H]1C	none (no result: Rtt109 HAT inh, MITF act, Wnt bcat act)
C[C@@H]1CN([C@H](C)CO)C(=O)c2cc(NS(=O)(=O)c3ccccc3)ccc2O[C@@H](C)CCCCO[C@@H]1CN(C)C	none (no result: Rtt109 HAT inh, MITF act, Wnt bcat act)
C[C@@H]1CCCCO[C@H](CN(C)C(=O)C2CCCCC2)[C@@H](C)CN([C@@H](C)CO)C(=O)c2cc(NC(=O)C3CCCCC3)ccc2O1	none (no result: Statin myotox sup, Rtt109 HAT inh, MITF act, Wnt bcat act)
CCN1/C(=C/c2ccc3cc(C)ccc3[n+]2CC)Sc2cc(C)c(C)cc21	Rtt109 HAT inh 96
C[C@@H]1CN([C@@H](C)CO)C(=O)c2cccc(NS(=O)(=O)c3ccccc3)c2O[C@@H]1CN(C)S(=O)(=O)c1cn(C)cn1	none (no result: Rtt109 HAT inh, MITF act, Wnt bcat act)
COc1ccc(-c2cc(C(F)(F)F)nc(SCCC(=O)N3CCN(C)CC3)n2)cc1	none (no result: esBAF inh, Statin myotox sup)
COCCNC(=O)c1ccc2c3n(nc2c1)-c1ccc(C)cc1CO3	esBAF inh 80, MITF act inconclusive, Wnt bcat act 43
C=CCN(c1ccccc1OC)S(=O)(=O)c1cccc(C(=O)OC2CCOC2=O)c1 (stereo not given)	Statin myotox sup 114 (no result: esBAF inh)
COc1ccc(-c2ccc(C(C)=O)cc2)cc1[C@H]1[C@H]2C=CC[C@@H](C)[C@@H]2C(=O)N1Cc1ccccc1	none
COc1ccc(C=NNc2nc3ccccc3s2)cc1	none
O=C(C[C@H]1CC[C@@H]2[C@H](COC[C@H](O)CN2S(=O)(=O)c2cccc(F)c2)O1)Nc1ccccc1	none (no result: Rtt109 HAT inh, MITF act, Wnt bcat act)
O=C(Nc1ccc2nsnc2c1)C1CC1	none (no result: Rtt109 HAT inh, Wnt bcat act)
COc1ccccc1C(=O)COC(=O)c1cc(=O)[nH]c2ccccc12	none (no result: esBAF inh, Statin myotox sup)
COc1ccc(C(=O)Nc2nnc(SCC(=O)Nc3ccc(NC(C)=O)cc3)s2)c(OC)c1	Wnt bcat act 35.6
CCCNC(=O)N[C@@H]1CC[C@H](CCn2cc(C3CCCC3)nn2)O[C@@H]1CO	none (no result: Rtt109 HAT inh, MITF act, Wnt bcat act)
COc1ccc(S(=O)(=O)NC(CC(=O)NCc2ccc3c(c2)OCO3)c2ccco2)cc1 (stereo not given)	Statin myotox sup 117 (no result: Wnt bcat act)
CN(C)c1nc(Oc2ccc(C(=O)OCC(=O)Nc3ccccc3)cc2)nc(N(C)C)n1	Statin myotox sup 119 (no result: Wnt bcat act)
CO[C@H](CN(C)S(=O)(=O)c1ccccc1)[C@@H](C)CN(Cc1ccccc1Cl)[C@@H](C)CO	none (no result: Rtt109 HAT inh, MITF act, Wnt bcat act)
C[C@@H]1CN([C@H](C)CO)S(=O)(=O)c2ccc(-c3cccc(C#N)c3)cc2O[C@H]1CN(C)C	none (no result: Rtt109 HAT inh, MITF act, Wnt bcat act)
COCc1cccc(-c2csc(C(O)c3ccccc3)n2)c1 (stereo not given)	esBAF inh 53.3 (no result: Rtt109 HAT inh, MITF act)
Cc1ccc(SCC(=O)NC(C)(C)C)cc1	esBAF inh 56, Wnt bcat act 33 (no result: MITF act)
CCc1nc(SCc2ccc(Cl)cc2)n[nH]1	none (no result: esBAF inh, Statin myotox sup)
Cc1noc(C)c1NC(=O)N(C)C[C@H]1Oc2c(NC(=O)NC(C)C)cccc2C(=O)N([C@@H](C)CO)C[C@@H]1C	none (no result: Statin myotox sup, Rtt109 HAT inh, MITF act, Wnt bcat act)
O=[N+]([O-])c1cc(S(=O)(=O)C(F)(F)F)ccc1Sc1nc2ccccc2s1	Statin myotox sup 86 (no result: Wnt bcat act)
CC(C)(C)C(=O)OCc1nc(-c2ccc(Cl)cc2)cs1	esBAF inh 65
CN(C)CCCNC(=O)[C@H]1[C@H](CO)[C@H]2Cn3c(cccc3=O)[C@@H]1N2C(=O)Nc1cc(F)ccc1F	none (no result: Rtt109 HAT inh, MITF act, Wnt bcat act)
C[C@@]12CCC=C[C@H]1[C@H](c1ccc3ccccc3c1Br)N(Cc1ccccc1)C2=O	Statin myotox sup 77.7
COc1ccc(C2c3cc(OC)c(OC)cc3CC3C(=O)OCC32)cc1OC (stereo not given)	Statin myotox sup 96 (no result: esBAF inh)
C=CCOC(=O)c1ccc(-n2cncn2)nc1	Statin myotox sup 134
CCc1sc(C(=O)Nc2ncccc2C)cc1C	esBAF inh 54
Cc1nc2nc(CSc3nnc(C)s3)cc(=O)n2[nH]1	Statin myotox sup 107!
CCS(=O)(=O)N1Cc2ccccc2CC1C(=O)NCc1cccc(OC)c1 (stereo not given)	MITF act 91 (no result: esBAF inh, Statin myotox sup)
Cc1csc2nc(CSc3nncn3-c3ccccc3)c(Br)n12	none (no result: Wnt bcat act)
O=C(/C=C/c1cccs1)Nc1cccc(NC(=O)/C=C/c2cccs2)n1	esBAF inh inconclusive
Nc1ccc2nc(-c3cc(Cl)c(N)c(Cl)c3)[nH]c2c1	esBAF inh 48.0, Wnt bcat act 42.8
